# Assay results: PubChem BioAssay (NCATS)
# Where “and” joins values, the source holds several entries; their conditions need not be identical. Equal values may be shown once. Results filed as inconclusive are left out. Where a call stands in place of a potency, no number is given. Calls of active or inactive are those of the source. Unless noted, calls come from the whole dose curve; as a rule, active = well fitted curve in the direction sought with a large enough effect; inconclusive = small, poorly fitted or top-dose-only effect, or another doubt; inactive = no such curve, though single readings can be large; an effect the other way counts as inactive or inconclusive.
# Columns and labels:
# [1] = biological target: M-phase phosphoprotein 8 (Homo sapiens) (UniProt Q99549); assay: qHTS Validation Assay for Inhibitors for MPP8 Chromodomain Interactions with Methylated Histone Tails (AID 488949);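 note: AlphaScreen signal from MPP8 chromodomain bound to biotinylated H3K9me3 peptide; top concentration of the series differs between compounds; nearly all actives have a fitted effect of over 55% in size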
# How it was run: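 Disruption of the preformed MPP8–trimethyl-H3K9 peptide complex (both 50 nM, 30 min, RT) is measured after 30 min compound exposure, using AlphaScreen proximity beads; aurintricarboxylic acid titration serves as plate control.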
# [2] = biological target: Chromobox protein homolog 1 (Homo sapiens) (UniProt P83916); assay: qHTS Validation Assay for Inhibitors of HP1-beta Chromodomain Interactions with Methylated Histone Tails (AID 488953);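 note: loss of AlphaScreen luminescence from HP1-beta binding biotinylated H3K9me3 peptide; series mostly up to about 110 µM; nearly all actives have a fitted effect of over 50% in size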
# How it was run: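 HP1-beta (50 nM) preformed 30 min with biotinylated H3(1-18)K9me3 peptide (50 nM) in PBS pH 7.4, 0.01% Tween-20. Compounds added for 30 min at room temperature. Complex disruption read by AlphaScreen with streptavidin donor/nickel chelate acceptor beads (10 ug/mL each).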
# [3] = biological target: Transient receptor potential cation channel subfamily V member 1 (Homo sapiens) (UniProt Q8NER1); assay: HTS Assay for Compounds that Act as Enhancers of the Vanilloid Receptor 1 (AID 488979)
# How it was run: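 TRPV1 cells loaded with Fluo-8 calcium dye; compound added and Ca2+ signal (ex 480/em 520 nm) followed 3 min, then capsaicin at EC20 added and read 2 more min to detect enhancement.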
# [4] = biological target: D(1A) dopamine receptor (Homo sapiens) (UniProt P21728); assay: HTS Assay for Allosteric Agonists of the Human D1 Dopamine Receptor: Primary Screen for Agonists (AID 488981)
# How it was run: (§1)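 Tetracycline-induced HEK293 Trex D1 cells with forced coupling to calcium, loaded with no-wash calcium dye; kinetic fluorescence read 180 s after compound addition for agonism, then a further 180 s after an EC20 dopamine challenge for potentiation.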
# [5] = biological target: D(1A) dopamine receptor (Homo sapiens) (UniProt P21728); assay: HTS Assay for Allosteric Agonists of the Human D1 Dopamine Receptor: Primary Screen for Potentiators (AID 488982)
# How it was run: as §1
# [6] = biological target: D(1A) dopamine receptor (Homo sapiens) (UniProt P21728); assay: HTS Assay for Allosteric Agonists of the Human D1 Dopamine Receptor: Primary Screen for Antagonists (AID 488983);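 note: calcium flux response to an EC80 dopamine challenge measured with no-wash dye; nearly all actives have a fitted effect of over 65% in size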
# How it was run: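 Tetracycline-induced HEK293 T-REx D1 line, force-coupled to calcium flux, read with no-wash calcium dye. Compound added after 10 s baseline, read 180 s for agonism, then EC80 dopamine added and read a further 180 s.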
# [7] = biological target: ATP-dependent 6-phosphofructokinase (Trypanosoma brucei brucei) (UniProt O15648); assay: qHTS Assay to Find Inhibitors of T. brucei phosphofructokinase: hit validation (AID 492961);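 note: luminescence reports ADP formed as PFK phosphorylates fructose-6-phosphate with ATP; series mostly up to about 51 µM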
# How it was run: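 Inhibition of parasite PFK is measured as reduced ADP formation, quantified via luciferase after ATP depletion. Assay used 0.1 mM ATP, 0.5 mM F6P, 1.25 nM enzyme, 45 min incubation.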
# [8] = biological target: ATPase family AAA domain-containing protein 5 (Homo sapiens) (UniProt Q96QE3); assay: Validation screen for small molecules that inhibit ELG1-dependent DNA repair in human embryonic kidney (HEK293T) cells expressing luciferase-tagged ELG1 (AID 493107);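 note: cells co-treated with the DNA-damaging agent 5-fluorouridine alongside compound; series mostly up to about 46 µM; inhibitors lower the ELG1-luciferase luminescence signal; nearly all actives have a fitted effect of over 70% in size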
# How it was run: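 HEK293T cells expressing luciferase-tagged ELG1, 2,000 per well, treated with 5-fluorouridine plus compound for 16 h at 37 C. ONE-Glo luminescence after 30 min at room temperature reports ELG1 reporter level.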
# [9] = biological target: Thyrotropin-releasing hormone receptor (Homo sapiens) (UniProt P34981); assay: qHTS for Small Molecule Agonists and Allosteric Enhancers of Human TRH Receptor: Validation Screen for Agonists (AID 493127;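 active = calcium activation more than 3 SD above the typical response in the agonist read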); conditions: TRH receptor agonist cell assay; at 2 µM; stronger effect = higher value
# How it was run: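 TRHR cells loaded with fluo-8 calcium dye; FDSS kinetic fluorescence (Ex 480/Em 530) read at 1 s/cycle after 23 nL compound addition. Agonist-mode calcium response recorded before the 10 nM TRH (EC20) addition.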
# [10] = Nrf2 qHTS screen for inhibitors: Validation (AID 493153; active = well fitted inhibition curve with a large enough effect in the main read-out, with a control signal flat, not every such curve was filed as active); conditions: viability change: measured here: cytotoxicity max response
# How it was run: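 A549 cells carrying ARE-firefly luciferase reporter, 5000 cells/well in 5% FBS OPTI-MEM, treated with compound over a concentration series for 18-24 h at 37 C. Luciferase luminescence gave Nrf2 activity; CellTiter-Fluor fluorescence gave viability.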
# [11] = qHTS for Inhibitors of Cell Surface uPA Generation: Validation Assay (AID 493164)
# How it was run: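 RAW 264.7 cells (4000/well) were plated overnight, then exposed for 18 h at 37 C, 5% CO2 to compounds in a 7-point 1:5 titration (2.45 nM–38.3 uM final). Intracellular ATP was read by ATP-Lite luminescence.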
# [12] = biological target: Galactokinase (Homo sapiens) (UniProt P51570); assay: qHTS Validation Assay for Inhibitors of Human Galactokinase (GALK) (AID 493189)
# How it was run: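 Compounds were pin-transferred into ATP buffer, then GALK-galactose mix was added (final 5 nM enzyme, 100 uM galactose, 35 uM ATP). After 1 h at room temperature, remaining ATP was measured luminescently.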
# [13] = Validation screen for small molecules that induce DNA re-replication in SW480 colon adenocarcinoma cells (AID 504364)
# How it was run: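 SW480 cells (250/well) exposed 48 h at 37 C, 5% CO2, then Hoechst-stained 40 min. Nuclear DNA content imaged by fluorescence scanning (405 nm excitation, 500-530 nm emission); re-replication scored as increased nuclei with elevated intensity.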
# [14] = biological target: Peptidyl-prolyl cis-trans isomerase NIMA-interacting 1 (Homo sapiens) (UniProt Q13526); assay: qHTS Validation Assay to Find Inhibitors of Pin1 (AID 504536; active = well fitted inhibition curve with a large enough effect in the polarisation, with a control signal flat, not every such curve was filed as active; the % refers to the polarisation)
# How it was run: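 Fluorescence polarization competition: compounds (titration) displace HiFluor-488-labeled Pin1-1b peptide from Pin1 (0.3 uM final) in pH 7.5 HEPES buffer with DTT, 10 min at room temperature; %Activity normalized to no-enzyme wells, curves fitted.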
# [15] = biological target: Phosphoglycerate kinase, glycosomal (Trypanosoma brucei brucei) (UniProt P07378); assay: qHTS Validation Assay to Find Inhibitors of Phosphoglycerate Kinase (AID 504547)
# How it was run: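 PGK activity was coupled to GAPDH (100nM final), which generates the unstable substrate 1,3-bisphosphoglycerate in-well. Reactions ran 60 minutes at room temperature in 100mM TEA pH 7.6, 5mM MgCl2, 0.01% Tween-20, then Kinase-Glo Plus luminescence was read.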
# [16] = biological target: phosphoglycerate mutase (Leishmania major) (UniProt Q4Q090); assay: qHTS Validation Assay to Find Inhibitors of Phosphoglycerate Mutase (AID 504548);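 note: end-point luminescence from Kinase-GloPlus after the PGAM reaction; series mostly up to about 58 µM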
# How it was run: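 Inhibition of L. major PGAM was assessed by Kinase-GloPlus luminescence following a 45-minute room-temperature reaction with enzyme at 1.25nM final.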
# [17] = biological target: Ubiquitin carboxyl-terminal hydrolase 1 (Homo sapiens) (UniProt O94782); assay: Inhibitors of USP1/UAF1: Pilot qHTS (AID 504865);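 note: rhodamine fluorescence freed from ubiquitin-rhodamine substrate followed over time; top concentration of the series differs between compounds; nearly all actives have a fitted effect of over 35% in size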
# How it was run: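 Kinetic fluorescence assay: 1nM USP1/UAF1, 15 min compound preincubation, then 150nM Ub-Rho; 480/540 nm.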
# [18] = qHTS for Inhibitors of ATXN expression: Validation of Cytotoxic Assay (AID 588349)
# How it was run: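 HEK293 cells treated with titrated compound for 72 hr at 37 degrees C; viability read as intracellular ATP by CellTiter Glo luminescence.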
# [19] = qHTS for Inhibitors of ATXN expression: Validation (AID 588378); note: series mostly up to about 57 µM; nearly all actives have a fitted effect of over 75% in size
# How it was run: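 Validation of ATXN2 expression inhibitors uses a cell-based luciferase fusion reporter in HEK293 cells, with 24 h compound exposure and paired viability (fluorescence) and reporter (luminescence) end-point reads.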
# [20] = biological target: Thyrotropin receptor (Homo sapiens) (UniProt P16473); assay: qHTS Assay for Antagonists of the Thyroid Stimulating Hormone Receptor (AID 488980); note: series mostly up to about 58 µM
# How it was run: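 Cells expressing human TSHR (HEK293) are dispensed in HBSS/HEPES containing 70 uM RO 20-1724, compound is added, then TSH at EC80 (4 nM final). Antibody in lysis buffer follows, 30 minutes at room temperature before HTRF detection.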
# Chain of Ubiquitin carboxyl-terminal hydrolase 1 (Homo sapiens) (O94782 whole entry, looked up): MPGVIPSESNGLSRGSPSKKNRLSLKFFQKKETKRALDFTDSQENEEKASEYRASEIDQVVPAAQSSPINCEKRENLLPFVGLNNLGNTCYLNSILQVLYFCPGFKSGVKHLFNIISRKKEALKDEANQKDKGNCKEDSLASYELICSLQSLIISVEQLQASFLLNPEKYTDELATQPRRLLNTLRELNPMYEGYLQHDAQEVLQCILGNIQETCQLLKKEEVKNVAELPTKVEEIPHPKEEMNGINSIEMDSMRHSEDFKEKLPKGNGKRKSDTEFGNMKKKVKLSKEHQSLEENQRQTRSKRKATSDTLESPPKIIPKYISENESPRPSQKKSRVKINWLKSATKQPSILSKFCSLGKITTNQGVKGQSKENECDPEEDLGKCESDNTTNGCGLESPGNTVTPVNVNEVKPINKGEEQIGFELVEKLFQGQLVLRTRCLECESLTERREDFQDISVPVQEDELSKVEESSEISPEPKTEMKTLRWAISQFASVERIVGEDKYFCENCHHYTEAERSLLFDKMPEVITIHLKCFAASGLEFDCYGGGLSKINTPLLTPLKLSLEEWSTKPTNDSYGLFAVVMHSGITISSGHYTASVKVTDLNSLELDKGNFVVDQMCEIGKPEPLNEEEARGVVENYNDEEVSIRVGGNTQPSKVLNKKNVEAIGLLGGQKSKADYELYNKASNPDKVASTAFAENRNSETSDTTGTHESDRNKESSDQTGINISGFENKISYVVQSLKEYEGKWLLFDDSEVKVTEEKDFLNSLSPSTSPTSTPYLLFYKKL
# Chain of Galactokinase (Homo sapiens) (P51570 whole entry, looked up): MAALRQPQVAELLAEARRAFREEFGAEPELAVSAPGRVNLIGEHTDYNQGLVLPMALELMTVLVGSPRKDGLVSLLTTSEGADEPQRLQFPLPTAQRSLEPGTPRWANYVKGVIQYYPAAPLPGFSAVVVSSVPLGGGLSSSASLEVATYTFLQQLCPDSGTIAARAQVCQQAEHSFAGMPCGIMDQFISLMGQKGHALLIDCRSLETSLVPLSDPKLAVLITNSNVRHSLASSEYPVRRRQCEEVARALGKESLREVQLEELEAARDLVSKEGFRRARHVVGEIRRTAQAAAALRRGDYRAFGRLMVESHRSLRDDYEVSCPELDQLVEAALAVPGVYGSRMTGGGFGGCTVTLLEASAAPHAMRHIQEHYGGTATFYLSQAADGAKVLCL
# Chain of phosphoglycerate mutase (Leishmania major) (Q4Q090 1-553): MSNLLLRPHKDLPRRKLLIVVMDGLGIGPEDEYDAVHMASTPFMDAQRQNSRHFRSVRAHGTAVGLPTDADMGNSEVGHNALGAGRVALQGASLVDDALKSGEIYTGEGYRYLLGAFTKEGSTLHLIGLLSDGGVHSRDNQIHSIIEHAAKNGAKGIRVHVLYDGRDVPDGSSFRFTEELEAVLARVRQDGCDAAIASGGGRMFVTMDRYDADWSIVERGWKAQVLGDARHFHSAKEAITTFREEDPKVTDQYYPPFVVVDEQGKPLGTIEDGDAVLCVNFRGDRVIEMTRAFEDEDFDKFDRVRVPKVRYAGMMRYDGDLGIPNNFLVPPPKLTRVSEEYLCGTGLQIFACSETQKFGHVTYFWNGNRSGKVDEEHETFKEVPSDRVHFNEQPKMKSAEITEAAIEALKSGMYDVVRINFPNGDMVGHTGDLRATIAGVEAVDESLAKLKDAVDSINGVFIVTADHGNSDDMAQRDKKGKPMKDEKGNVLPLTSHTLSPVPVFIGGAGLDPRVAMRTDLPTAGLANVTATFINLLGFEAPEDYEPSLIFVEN
# Chain of Peptidyl-prolyl cis-trans isomerase NIMA-interacting 1 (Homo sapiens) (Q13526 whole entry, looked up): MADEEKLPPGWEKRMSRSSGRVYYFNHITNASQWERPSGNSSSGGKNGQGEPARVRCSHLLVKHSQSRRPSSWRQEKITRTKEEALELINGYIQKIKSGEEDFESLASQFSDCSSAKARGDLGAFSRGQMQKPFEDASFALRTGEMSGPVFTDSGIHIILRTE
# Chain of Transient receptor potential cation channel subfamily V member 1 (Homo sapiens) (Q8NER1 whole entry, looked up): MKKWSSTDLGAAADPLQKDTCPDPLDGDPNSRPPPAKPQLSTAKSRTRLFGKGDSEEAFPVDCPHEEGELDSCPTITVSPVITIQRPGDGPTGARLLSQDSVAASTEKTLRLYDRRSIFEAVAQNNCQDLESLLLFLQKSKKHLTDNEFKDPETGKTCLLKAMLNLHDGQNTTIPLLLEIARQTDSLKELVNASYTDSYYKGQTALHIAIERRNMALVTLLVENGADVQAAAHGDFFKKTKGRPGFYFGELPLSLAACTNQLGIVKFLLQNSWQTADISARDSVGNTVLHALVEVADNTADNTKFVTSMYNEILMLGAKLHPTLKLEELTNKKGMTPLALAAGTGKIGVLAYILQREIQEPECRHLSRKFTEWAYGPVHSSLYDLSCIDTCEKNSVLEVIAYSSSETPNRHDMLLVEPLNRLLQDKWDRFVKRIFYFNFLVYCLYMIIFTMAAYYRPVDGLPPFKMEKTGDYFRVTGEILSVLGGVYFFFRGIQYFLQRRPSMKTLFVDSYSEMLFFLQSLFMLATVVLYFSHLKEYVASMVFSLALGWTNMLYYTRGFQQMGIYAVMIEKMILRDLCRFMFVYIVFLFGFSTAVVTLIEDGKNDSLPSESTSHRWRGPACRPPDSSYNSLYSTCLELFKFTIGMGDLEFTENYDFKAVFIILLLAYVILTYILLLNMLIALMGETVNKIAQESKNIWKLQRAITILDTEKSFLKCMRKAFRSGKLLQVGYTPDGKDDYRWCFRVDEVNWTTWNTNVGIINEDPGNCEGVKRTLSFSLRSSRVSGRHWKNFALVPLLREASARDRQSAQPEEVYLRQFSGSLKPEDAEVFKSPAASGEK
# Chain of ATPase family AAA domain-containing protein 5 (Homo sapiens) (Q96QE3 whole entry, looked up, the tested form may be a part): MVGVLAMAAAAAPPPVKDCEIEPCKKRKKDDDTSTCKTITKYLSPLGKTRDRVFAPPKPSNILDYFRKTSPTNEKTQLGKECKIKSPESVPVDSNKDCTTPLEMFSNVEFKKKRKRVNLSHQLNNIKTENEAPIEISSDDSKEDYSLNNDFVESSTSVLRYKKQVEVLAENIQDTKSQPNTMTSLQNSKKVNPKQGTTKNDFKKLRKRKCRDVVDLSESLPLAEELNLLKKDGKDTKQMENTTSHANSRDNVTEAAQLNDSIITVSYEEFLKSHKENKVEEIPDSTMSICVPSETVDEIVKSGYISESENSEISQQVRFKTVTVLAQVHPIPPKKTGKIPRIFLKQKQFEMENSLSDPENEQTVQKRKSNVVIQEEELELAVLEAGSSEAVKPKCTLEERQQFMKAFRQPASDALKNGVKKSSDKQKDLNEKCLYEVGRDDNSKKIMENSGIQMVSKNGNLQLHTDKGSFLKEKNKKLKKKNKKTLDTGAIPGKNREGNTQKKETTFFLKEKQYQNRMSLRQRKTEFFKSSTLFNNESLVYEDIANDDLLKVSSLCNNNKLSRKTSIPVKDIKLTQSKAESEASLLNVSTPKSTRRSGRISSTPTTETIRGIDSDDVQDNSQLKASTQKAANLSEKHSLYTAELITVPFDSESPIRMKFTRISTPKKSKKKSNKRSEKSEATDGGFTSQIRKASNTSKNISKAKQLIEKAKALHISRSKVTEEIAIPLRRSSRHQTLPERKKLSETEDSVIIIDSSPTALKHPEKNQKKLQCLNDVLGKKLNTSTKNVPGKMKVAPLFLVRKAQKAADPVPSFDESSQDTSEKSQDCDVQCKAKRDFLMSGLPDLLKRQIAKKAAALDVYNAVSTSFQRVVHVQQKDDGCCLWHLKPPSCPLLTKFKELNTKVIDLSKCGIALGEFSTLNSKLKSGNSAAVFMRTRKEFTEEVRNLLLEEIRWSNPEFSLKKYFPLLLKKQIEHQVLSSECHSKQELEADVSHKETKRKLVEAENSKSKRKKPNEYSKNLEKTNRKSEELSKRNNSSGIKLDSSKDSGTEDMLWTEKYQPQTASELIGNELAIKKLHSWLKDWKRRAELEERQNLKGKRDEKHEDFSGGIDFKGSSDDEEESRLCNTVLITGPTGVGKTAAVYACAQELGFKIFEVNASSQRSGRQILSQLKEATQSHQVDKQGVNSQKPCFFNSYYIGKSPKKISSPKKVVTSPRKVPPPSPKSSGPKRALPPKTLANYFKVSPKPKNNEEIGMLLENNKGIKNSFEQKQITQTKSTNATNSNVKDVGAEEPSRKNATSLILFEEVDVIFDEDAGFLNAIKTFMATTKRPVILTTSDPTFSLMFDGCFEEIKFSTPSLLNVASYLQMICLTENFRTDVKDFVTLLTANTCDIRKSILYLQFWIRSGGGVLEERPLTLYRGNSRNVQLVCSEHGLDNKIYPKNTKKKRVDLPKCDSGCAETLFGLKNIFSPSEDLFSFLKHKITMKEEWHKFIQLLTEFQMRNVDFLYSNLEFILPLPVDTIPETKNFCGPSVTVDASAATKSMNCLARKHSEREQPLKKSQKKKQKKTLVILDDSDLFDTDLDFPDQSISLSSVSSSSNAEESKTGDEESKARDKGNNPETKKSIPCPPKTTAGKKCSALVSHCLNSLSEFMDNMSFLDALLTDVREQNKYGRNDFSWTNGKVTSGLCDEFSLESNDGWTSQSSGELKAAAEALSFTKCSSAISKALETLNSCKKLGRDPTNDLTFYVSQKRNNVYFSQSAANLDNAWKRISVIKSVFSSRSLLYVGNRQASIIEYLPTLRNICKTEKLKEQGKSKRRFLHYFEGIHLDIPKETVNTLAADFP
# Chain of D(1A) dopamine receptor (Homo sapiens) (P21728 whole entry, looked up): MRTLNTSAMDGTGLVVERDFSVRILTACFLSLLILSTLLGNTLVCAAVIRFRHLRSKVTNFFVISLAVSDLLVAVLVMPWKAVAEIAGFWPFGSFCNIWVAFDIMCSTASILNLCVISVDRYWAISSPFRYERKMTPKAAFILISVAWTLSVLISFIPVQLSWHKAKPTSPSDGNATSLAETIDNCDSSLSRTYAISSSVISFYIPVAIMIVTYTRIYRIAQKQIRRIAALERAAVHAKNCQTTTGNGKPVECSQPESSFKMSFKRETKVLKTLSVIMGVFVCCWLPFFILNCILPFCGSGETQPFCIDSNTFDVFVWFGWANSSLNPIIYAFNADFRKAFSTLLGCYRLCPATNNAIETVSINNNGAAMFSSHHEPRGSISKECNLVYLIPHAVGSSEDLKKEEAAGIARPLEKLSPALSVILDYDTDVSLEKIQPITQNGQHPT
structure (smiles),measurement,setting,value
C[N+](C)(C)CCCCCC[N+](C)(C)C,Potency,[1],inactive
same,Potency,[2],inactive
same,outcome,[3],inactive
same,outcome,[4],inactive
same,outcome,[5],inactive
same,Potency,[6],inactive
same,outcome,[7],inactive
same,outcome,[8],inactive
same,activation,[9],0.625% (inactive) and 0.562% (inactive)
same,outcome,[10],inactive
same,viability change,[10],-1.95% and 3.05%
same,outcome,[11],inactive
same,outcome,[12],inactive
same,outcome,[13],inactive
same,outcome,[14],inactive
same,outcome,[15],inactive
same,outcome,[16],inactive
same,Potency,[17],inactive
same,Potency,[18],inactive
same,Potency,[19],inactive
Clc1ccc(Cn2c(CN3CCCC3)nc3ccccc32)cc1,Potency,[1],inactive
same,outcome,[3],inactive
same,outcome,[20],inactive
same,outcome,[4],inactive
same,outcome,[5],inactive
same,Potency,[6],inactive
same,outcome,[7],inactive
same,outcome,[8],inactive
same,activation,[9],-8.12% (inactive)
same,outcome,[10],inactive
same,viability change,[10],1.98%
same,outcome,[11],inactive
same,outcome,[12],inactive
same,outcome,[13],inactive
same,outcome,[14],inactive
same,outcome,[15],inactive
same,outcome,[16],inactive
same,Potency,[18],inactive
same,Potency,[19],inactive
COc1cccc(-c2cc(=O)c3ccccc3o2)c1N,Potency,[1],inactive
same,Potency,[2],inactive
same,outcome,[3],inactive
same,outcome,[20],inactive
same,outcome,[4],inactive
same,outcome,[5],inactive
same,Potency,[6],inactive
same,activation,[9],-3.44% (inactive)
same,outcome,[10],inactive
same,viability change,[10],-8.39%
same,outcome,[11],inactive
same,outcome,[12],inactive
same,outcome,[13],inactive
same,outcome,[14],inactive
same,outcome,[15],inactive
same,outcome,[16],inactive
same,Potency,[17],inactive
same,Potency,[18],inactive
same,Potency,[19],inactive
